Assay results published in PubChem BioAssay (EPA / NIEHS).
Calls of active or inactive are those of the source. The calls were made as follows: active = hit-call score of the fitted dose curve at least 0.9, where 1 is the maximum; inactive = score below 0.9.

The compounds below were run on TIMP metallopeptidase inhibitor 1 (TIMP1), TIMP1 (gene 7076) (assay: BSK_hDFCGF_TIMP1: BioMAP Diversity Plus: hDFCGF Assay for TIMP metallopeptidase inhibitor 1 (TIMP1) Biomarker Activity (AID 2283062)). Settings: primary human foreskin fibroblasts; actives raise or lower the signal.
Experimental: BSK_hDFCGF is a cell-based, multiplexed-readout assay that uses foreskin fibroblast, a human skin primary cell, with measurements taken at 24 hours after chemical dosing in a 96-well plate.BSK_hDFCGF_TIMP1 is an assay component measured in the BSK_hDFCGF assay. It measures TIMP-1 antibody related to regulation of gene expression using ELISA technology.Data from the assay component BSK_hDFCGF_TIMP1 was analyzed into 1 assay endpoint. This assay endpoint, BSK_hDFCGF_TIMP1, was analyzed with bidirectional fitting relative to DMSO as the negative control and baseline of activity. Using a type of binding reporter, gain or loss-of-signal activity can be used to understand changes in the signaling as they relate to the gene TIMP1. Furthermore, this assay endpoint can be referred to as a primary readout, because this assay has produced multiple assay endpoints where this one serves a signaling function. To generalize the intended target to other relatable targets, this assay endpoint is annotated to the protease inhibitor intended target family, where the subfamily is metalloproteinase inhibitor.
The levels of cell surface (or secreted, indicated by the prefix "s") biomarker endpoints were measured by ELISA. Overt cytotoxicity to cells in confluent adherent cultures (all systems other than the BT system) was assessed by measuring total protein levels using sulforhodamine B (SRB) staining in parallel cultures at the time of biomarker measurements, indicated as SRB endpoints. For proliferation assays for adherent cell types, individual cell types are cultured at sub-confluence and relative cell numbers quantified by SRB staining at time points optimized for each system (48 h: 3C and CASM3C systems; 72 h: BT and HDF3CGF systems; 96 h: SAg system). SRB was performed by staining cells with 0.1% SRB after fixation with 10% TCA and reading wells at 560 nm.Viability and proliferation of PBMC (T cells) was quantified by Alamar Blue reduction for the SAg and BT systems. For PBMC viability (referred to as PBMC Cytotoxicity within the assay endpoint names), cells were plated (75,000/well in a 96-well plate) and then chemical samples added for 1 h before addition of activators, SEB and TSST-1 (20 ng/mL final concentration each). Cells were incubated for 90 h. Then, Alamar Blue (20 uL/well) (Invitrogen, Cat DAL1100) was added for 6 h, and the plates were read with a fluorescence microplate reader at 546/580 nm (excitation/emission). For PBMC proliferation, cells were plated and activated as above but incubated for only 16 h prior to addition of Alamar Blue. Plates were read after 6 h.
With `CC(=O)O` the outcome was “inactive”. In the case of `COC(=O)CCC(=O)OC`, the outcome is reported as “inactive”. `CC(=O)S[C@H](C(=O)N[C@H]1Cc2ccccc2[C@H]2CCC[C@@H](C(=O)O)N2C1=O)C(C)C` was tested, and the outcome was “inactive”. For `CC(C)(O)c1ccc(CNC(=O)c2cccnc2Oc2ccc(F)cc2)cc1`, the outcome was “inactive”. With `CCCCCCCCCCCCCCCCO` the outcome was “inactive”. With `CN(C)C(=O)NC1(c2ccccc2)CCN(CCC[C@]2(c3ccc(Cl)c(Cl)c3)CCCN(C(=O)c3ccccc3)C2)CC1` the outcome was “inactive”. In the case of `CCCC(=O)O`, the outcome is reported as “inactive”. With `O=C(O)c1cccnc1` the outcome was “inactive”. For `C/C=C/C=C/C(=O)O`, the outcome was “inactive”. With `CC(=O)O[C@]1(C(C)=O)CC[C@H]2[C@@H]3C=C(Cl)C4=CC(=O)[C@@H]5C[C@@H]5[C@]4(C)[C@H]3CC[C@@]21C` the outcome was “inactive”. In the case of `Cc1occc(=O)c1O`, the outcome is reported as “inactive”. For `O=C(Oc1ccccc1)c1cccc(C(=O)Oc2ccccc2)c1`, the outcome was “inactive”. For `O=Cc1ccccc1C=O`, the outcome was “inactive”. `O=C1c2c(O)cccc2Cc2cccc(O)c21` was tested, and the outcome was “inactive”. In the case of `O=C(O)CN(CC(=O)O)CC(=O)O`, the outcome is reported as “inactive”. For `NC1CCCCC1`, the outcome was “inactive”. For `CC(=O)OC1CC(C)OC(C)O1` (stereo not given), the outcome was “inactive”. With `CC(=O)OCC(COC(C)=O)OC(C)=O` the outcome was “inactive”. In the case of `CCOCCOCCO`, the outcome is reported as “inactive”. With `CC1=C(C)S(=O)(=O)CCS1(=O)=O` the outcome was “inactive”. With `CCC(C)N(C)C(=O)c1cc2ccccc2c(-c2ccccc2Cl)n1` (stereo not given) the outcome was “inactive”. With `CO[C@@H]1COCC[C@@H]1N[C@@H]1CC[C@@](C(=O)N2CCc3ncc(C(F)(F)F)cc3C2)(C(C)C)C1` the outcome was “inactive”. For `CCCCCCCCCC[N+](C)(C)[O-]`, the outcome was “inactive”. With `CS(=O)(=O)c1ccc([C@@H](C[C@H]2CCC(=O)C2)C(=O)Nc2cnccn2)cc1Cl` the outcome was “inactive”. In the case of `O=C(NS(=O)(=O)/C=C/c1cccs1)c1ccc(F)cc1Br`, the outcome is reported as “inactive”. In the case of `CSc1ccc(Oc2ccc(S(N)(=O)=O)cc2CN(C)C)cc1C`, the outcome is reported as “inactive”. With `O=C1NC(=O)C(c2ccccc2)(c2ccccc2)N1` the outcome was “inactive”. With `CCc1cc(C2=C(C(=O)O)N(c3ccccc3C(F)(F)F)S(=O)(=O)c3ccccc32)cc2c1OCO2` the outcome was “inactive”. For `C/C=C/c1ccc(OC)cc1`, the outcome was “inactive”. `CC(C)(C)c1ccccc1` was tested, and the outcome was “inactive”. `O=C(N[C@@H](c1ccccc1)[C@@H]1CCCCN1)c1cccc(C(F)(F)F)c1Cl` was tested, and the outcome was “inactive”. `CC(C)c1cccc(C(C)C)c1` was tested, and the outcome was “inactive”. For `Oc1ccc(O)cc1`, the AC50 was 13.4 µM (active). With `CN(C)CCCN(C)CCCN(C)C` the outcome was “inactive”. In the case of `CCCCOC(=O)CCCCC(=O)OCCCC`, the outcome is reported as “inactive”. In the case of `c1ccc2occc2c1`, the outcome is reported as “inactive”. With `NC(=Nc1ccccc1)Nc1ccccc1` the outcome was “inactive”. `CC(C)COC(=O)CCCCC(=O)OCC(C)C` was tested, and the outcome was “inactive”. For `CCCCC(CC)COC(=O)CCCCCCCC(=O)OCC(CC)CCCC` (stereo not given), the outcome was “inactive”. For `Cc1ccc(C(C)(C)C)c(O)c1`, the outcome was “inactive”.
